# Assay results from PubChem BioAssay (NCI).
# This is part of a sample that, as a whole, favours compounds with a hit. Of some 83,000 tested, about 20% had one in any assay.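 Values shown are percent growth following 48 h exposure of cells in 96-well plates to a single concentration of compound; below 10 was considered active.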 A number with no mark means an inactive call. Activity calls are given as the source filed them.
# Legend:
# Assay in all cases: NCI-60 one-dose screen, 48 h (100 = growth as untreated, 0 = no growth, -100 = all killed)
# NCI-H226 lung = settings: 10 µM
# NCI-H322M lung = settings: 10 µM
# HOP-62 NSCLC = settings: 10 µM
# NCI-H460 lung = settings: 10 µM
# NCI-H522 lung = settings: 10 µM
# A549/ATCC NSCLC = settings: 10 µM
# DU-145 prostate = settings: 10 µM
# K-562 leukemia = settings: 10 µM
# SF-539 CNS = settings: 10 µM
# M14 melanoma = settings: 10 µM
# HCT-15 colon = settings: 10 µM
# HT29 colon = settings: 10 µM
# SNB-75 CNS = settings: 10 µM
# SNB-19 CNS = settings: 10 µM
# U251 CNS = settings: 10 µM
# MOLT-4 leukemia = settings: 10 µM
# SR leukemia = settings: 10 µM
# RPMI-8226 leukemia = settings: 10 µM
# SK-OV-3 ovarian = settings: 10 µM
# MDA-MB-468 breast = settings: 10 µM unless noted
Compound,growth (NCI-H226 lung),growth (NCI-H322M lung),growth (HOP-62 NSCLC),growth (NCI-H460 lung),growth (NCI-H522 lung),growth (A549/ATCC NSCLC),growth (DU-145 prostate),growth (K-562 leukemia),growth (SF-539 CNS),growth (M14 melanoma),growth (HCT-15 colon),growth (HT29 colon),growth (SNB-75 CNS),growth (SNB-19 CNS),growth (U251 CNS),growth (MOLT-4 leukemia),growth (SR leukemia),growth (RPMI-8226 leukemia),growth (SK-OV-3 ovarian),growth (MDA-MB-468 breast)
COc1cc(C2CC(c3ccc(Oc4ccc(Cl)cc4)cc3)=NN2c2nc(-c3ccc(Cl)cc3)c(C#N)c(N3CCOCC3)n2)cc(OC)c1OC (stereo not given),90.4%,98%,98.9%,107%,92.4%,97.9%,106%,97.5%,95.7%,99%,95.7%,106%,78.3%,102%,102%,105%,88.5%,104%,102%,107%
Cn1cc(-c2nc(N)nnc2-c2c[nH]c3ccccc23)c2cc(Br)cnc21,0.98% (active),37.2%,28.5%,4.09% (active),-36.5% (active),16.4%,20.6%,9.47% (active),8.25% (active),8.68% (active),10.2%,-27.2% (active),2.04% (active),44.9%,8.89% (active),13.8%,8.01% (active),13%,26.5%,-9.99% (active)
Cc1ccc2c(c1)C(=O)/C(=C/c1c[nH]c3ccccc13)S2,40.8%,72.2%,47.4%,33.6%,11.2%,64.6%,78.2%,19%,48.1%,64.2%,29.5%,55.6%,41.1%,27.3%,22.7%,32%,27.1%,32.3%,84.4%,17.8%
CCn1c(SCC(=O)Nc2ccc(-c3nc4ccccc4[nH]3)cc2)nc2ccccc2c1=O,-65.5% (active),-68.3% (active),-80.4% (active),-56.2% (active),-74.2% (active),-71.2% (active),-50.3% (active),-11.3% (active),-87.3% (active),-87.9% (active),-50% (active),-64.9% (active),-94.2% (active),-63.5% (active),-74.9% (active),3.3% (active),-15.2% (active),-11.4% (active),-70.5% (active),-81% (active)
O=C(Nc1ccc(OCC(=O)c2ccc(Cl)cc2)cc1)Nc1ccc(Cl)c(C(F)(F)F)c1,38%,49.1%,47.6%,27.6%,-12.4% (active),24.3%,66.2%,65.3%,47.3%,33.9%,23.6%,33.6%,51.5%,21.3%,35.6%,45.3%,39.5%,12.2%,33%,26%
Cc1cc(N=C2NC(=O)/C(=C/c3cc(C(C)(C)C)c(O)c(C(C)(C)C)c3)S2)n[nH]1,10.3%,28.6%,8.56% (active),0.397% (active),-26.1% (active),9.9% (active),27.2%,18.3%,18.9%,24.7%,6.98% (active),9.22% (active),1.49% (active),21.1%,6.8% (active),11%,12.2%,1.11% (active),-27.9% (active),-0.214% (active)
CC1CCN(CCCCCOc2ccc3oc4cc(Cl)ccc4c(=O)c3c2)CC1,–,–,–,–,–,–,–,–,–,–,–,–,–,–,–,–,–,–,–,57.7%
CC1(C)CC(=O)C2=C(C1)N(Cc1ccc(C(=O)O)cc1)C1=C(C(=O)CC(C)(C)C1)C2c1ccc(Cl)cc1,108%,93.7%,101%,104%,84.9%,99.3%,113%,103%,110%,101%,98.4%,112%,94.5%,112%,105%,92.9%,99.6%,113%,101%,103%
COc1ccc(C2=NN3C(C2)c2cc(Br)ccc2OC3c2ccncc2)cc1 (stereo not given),–,–,–,–,–,–,–,–,–,–,–,–,–,–,–,–,–,–,–,103%
COc1ccc(C(=O)COc2ccc(NC(=O)Nc3ccc(Cl)c(C(F)(F)F)c3)cc2)cc1,4.95% (active),36.3%,42.8%,25.5%,-43.2% (active),18.5%,47.3%,37.5%,33.7%,19%,8.56% (active),21.1%,33%,21.9%,24.3%,15.6%,7.72% (active),19.1%,41.8%,-15.1% (active)
Cc1ccc2c(c1)C(=O)/C(=C/c1ccc([N+](=O)[O-])cc1)S2,52.2%,105%,92%,92.5%,82.5%,99.6%,104%,69.9%,96.6%,97.3%,96.2%,79.1%,81.3%,92.4%,77.8%,107%,100%,65.2%,87.4%,84%
O=C(CC(=O)Nc1ccc(Oc2ncnc3scc(Nc4n[nH]c(=S)s4)c23)cc1)Nc1ccc(Br)cc1,94.4%,106%,99.8%,107%,89.6%,101%,107%,76.4%,104%,98.1%,100%,112%,95.6%,99.9%,103%,85.3%,87%,110%,98.4%,120%
O=C1CC(=O)N2CSCN(C(c3ccccc3)c3nc4ncncc4[nH]3)C2=N1 (stereo not given),–,–,–,–,–,–,–,–,–,–,–,–,–,–,–,–,–,–,–,102%
O=C(OCc1ccc2c(Cl)cc(Cl)c(O)c2n1)N1CCNCC1,–,–,–,–,–,–,–,–,–,–,–,–,–,–,–,–,–,–,–,33.6%
Cn1cc(-c2nnc(N)nc2-c2c[nH]c3ccccc23)c2cc(Br)cnc21,17.9%,65.2%,50.6%,42.3%,15.1%,55.1%,77%,15.1%,50.2%,25.1%,25.4%,35.6%,34%,66.6%,45.5%,2.48% (active),8.61% (active),26.6%,60.6%,-3.61% (active)
COc1ccc(C2c3sc4ccc(C)cc4c3Oc3nc[nH]c(=O)c32)cc1 (stereo not given),80.5%,105%,69.4%,95.6%,42.7%,97.9%,105%,36.2%,79.3%,73.2%,40.6%,112%,45.8%,75.3%,73.5%,77.9%,39.4%,90.8%,81.2%,61.3%
O=C(Nc1ccc(OCc2ccc(Cl)cc2)cc1)Nc1ccc(Cl)c(C(F)(F)F)c1,6.46% (active),25.9%,19.5%,7.92% (active),-16.7% (active),16.2%,26.6%,7.62% (active),7.92% (active),12.5%,9.07% (active),8.31% (active),28%,11%,6.47% (active),9.92% (active),2.46% (active),-9.46% (active),-18.9% (active),-15.2% (active)
O=C(CC(=O)Nc1ccc(Oc2ncnc3scc(Nc4n[nH]c(=S)s4)c23)cc1)Nc1ccc(Cl)cc1,67.8%,94.5%,89.1%,85.5%,55.2%,83%,97%,71.3%,91.6%,108%,66.9%,106%,87.7%,87.7%,90.4%,60.2%,62.2%,86.8%,77.5%,-18.5% (active)
CCNc1nnc(COc2ccc(CNC(=O)CCCC/C=C/C(C)C)cc2OC)o1,–,–,–,–,–,–,–,–,–,–,–,–,–,–,–,–,–,–,–,104%
Cn1cc(/C=C(/SS/C(=C/c2cn(C)c3cccc(C(=O)O)c23)C(=O)O)C(=O)O)c2c(C(=O)O)cccc21,97.7%,102%,103%,110%,92.6%,99.6%,104%,87.4%,98.5%,115%,99.4%,107%,88.8%,102%,99.6%,111%,98.7%,105%,114%,103%
